Assay outcomes from PubChem.
The full list was thinned out, with hits kept by preference.
BLM inh – Bloom syndrome helicase (human) inhibition; AID 2528; 0.2% of 350,000 active; recombinant BLM DNA unwinding, fluorescence dequenching; P54132; Potency, µM (highest dose often 56.1 µM), without a hit: at the highest dose activity change, negative = inhibition, hits mostly inhibitors;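 further: plate controls were vehicle for no effect and no enzyme for full effect; nearly all actives have a fitted effect of over 35% in size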
APE1 inh – APE1 (human) endonuclease inhibition; P27695; recombinant APE1, TAMRA/BHQ-2 abasic DNA cleavage fluorescence; Potency, µM (series often up to 65.8 µM), for the others: at the highest dose activity change, negative = inhibition, actives largely listed as inhibitors; 0.35% of 350,000 active; AID 2517;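 further: plate controls were vehicle for no effect and reference inhibitor for full effect; nearly all actives have a fitted effect of over 55% in size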
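Measures dequenching upon AP-site incision of a 5'-TAMRA/3'-BHQ-2 THF-containing duplex, 50 nM; human APE1 0.75 nM after 15 min room-temperature exposure to compound; kinetic three-point read at one-minute spacing.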
L3MBTL1 inh – inhibitors of human L3MBTL1 | Q9Y468 | AlphaScreen L3MBTL1–H3K9me1 peptide binding | Potency, µM (titrated, usually from 57.1 µM), for inactives: at the highest dose activity, negative = inhibition, hits mostly inhibitors | 0.66% of 230,000 active; further: nearly all actives have a fitted effect of over 60% in size
Target sequence (Q9Y468 whole entry, looked up): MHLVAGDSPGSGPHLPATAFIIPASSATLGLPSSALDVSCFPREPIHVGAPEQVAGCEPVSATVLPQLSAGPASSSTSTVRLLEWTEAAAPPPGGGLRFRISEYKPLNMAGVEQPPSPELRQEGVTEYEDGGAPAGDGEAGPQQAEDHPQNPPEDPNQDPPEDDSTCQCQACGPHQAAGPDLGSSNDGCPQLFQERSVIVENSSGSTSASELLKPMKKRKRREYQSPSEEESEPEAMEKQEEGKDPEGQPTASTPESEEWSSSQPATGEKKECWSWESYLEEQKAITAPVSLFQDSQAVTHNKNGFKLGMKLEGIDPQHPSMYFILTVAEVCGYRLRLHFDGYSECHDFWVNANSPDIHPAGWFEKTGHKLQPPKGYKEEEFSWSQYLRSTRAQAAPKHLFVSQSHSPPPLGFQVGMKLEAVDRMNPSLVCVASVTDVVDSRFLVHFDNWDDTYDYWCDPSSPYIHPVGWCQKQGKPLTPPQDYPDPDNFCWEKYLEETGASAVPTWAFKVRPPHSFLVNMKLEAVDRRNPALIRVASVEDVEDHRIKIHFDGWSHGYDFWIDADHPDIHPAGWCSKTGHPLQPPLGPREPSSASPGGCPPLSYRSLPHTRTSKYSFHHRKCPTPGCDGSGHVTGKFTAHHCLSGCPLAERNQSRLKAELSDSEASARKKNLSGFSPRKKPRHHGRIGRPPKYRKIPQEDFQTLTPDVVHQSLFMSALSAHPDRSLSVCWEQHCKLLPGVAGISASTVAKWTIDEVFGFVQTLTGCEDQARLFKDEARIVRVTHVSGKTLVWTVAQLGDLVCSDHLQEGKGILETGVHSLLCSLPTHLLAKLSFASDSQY
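L3MBTL1 (50 nM) pre-complexed 30 min with biotinylated H3(1-15)K9me1 peptide (75 nM), then compounds added for 30 min at room temperature; AlphaScreen streptavidin donor/nickel chelate acceptor beads (10 ug/mL final) read after 30 min dark incubation.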
KDM4E inh – blocks human JMJD2E demethylase activity; B2RXH2; JMJD2E catalytic domain, FDH-coupled NADH fluorescence (FDH is formaldehyde dehydrogenase); Potency, µM (titrated, usually from 57.1 µM), for the others: at the highest dose activity change, negative = inhibition, hits mostly inhibitors; 1.6% of 230,000 active; AID 2147; active means well fitted inhibition curve with a large enough effect, not every such curve was filed as active; inconclusive means small, poorly fitted or top-dose-only effect, or another doubt; inactive means no such curve, though single readings can be large or run the other way;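 further: 0% = wells with enzyme and -100% = buffer wells without enzyme; nearly all actives have a fitted effect of over 50% in size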
RECQ1 inh – inhibitors of human RECQ1 DNA helicase | AID 2549 | P46063 | RECQ1 DNA unwinding, red fluorescence kinetic read | Potency, µM (titrated, usually from 57.3 µM), without a hit: at the top dose activity, negative = inhibition, usual class: inhibitors | 0.54% of 240,000 active;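 further: plate controls were vehicle for no effect and no enzyme for full effect; nearly all actives have a fitted effect of over 30% in size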
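RECQ1T1 50 nM; forked duplex (20 bp + 30-nt ss tails) 200 nM, ATP 2 mM final; pH 8.0, 2 mM MgCl2, 2.5 ug/ml poly(dI-dC); 15 min compound preincubation; discontinuous kinetic read over 2 h at RT.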
Active calls of the source: *; i = inactive; ? = inconclusive; nt = not tested or not shown; [ ] = dose if it differs, or a comment. Unless noted, the call rests on the fitted dose curve; in most records, active means well fitted curve in the direction sought with a large enough effect; inconclusive means small, poorly fitted or top-dose-only effect, or another doubt; inactive means no such curve, though single readings can be large; an effect the other way counts as inactive or inconclusive. Unless noted, on the % scale 0 is the no-effect control and ±100 the full control effect; potency means the concentration at half of the fitted maximal effect.

SMILES	BLM inh	APE1 inh	L3MBTL1 inh	KDM4E inh	RECQ1 inh
COc1ccc(Cc2nnc(N/N=C/c3ccc(O)cc3O)[nH]c2=O)cc1OC	-13%	-3%	3.5µM*	-1%	3%
CCOC(=O)N1CCC(n2c(=S)[nH]c3cc(OCC)c(OCC)cc3c2=O)CC1	-3%	-7%	-6%[11.4 µM]	5%	-2%
O=C(O)CCNc1ccc(NCCC(=O)O)c2c1C(=O)c1ccccc1C2=O	?	6.7µM*	nt	nt	nt
COC1/C=C/OC2(C)Oc3c(C)c(O)c4c(O)c(c(/C=N/N5CCN(C)CC5)c(O)c4c3C2=O)NC(=O)/C(C)=C/C=C/C(C)C(O)C(C)C(O)C(C)C(OC(C)=O)C1C (centres undefined)	-3%	5%	nt	8.9µM*	i
O=C(NN=C1CCN(Cc2ccccc2)CC1)c1cc2ccccc2cc1O	-23%	-2%	-8%	28µM*	-8%
COc1ccc(C2C3=C(CCCC3=O)Nc3nc(-c4cc(OC)c(OC)c(OC)c4)nn32)cc1OC (centres undefined)	-10%	-2%	-6%	?	-12%
CCOC(=O)CN1C(=O)C(O)(CC(=O)c2ccco2)c2ccccc21 (centres undefined)	-2%	-9%	-2%	3%	-7%
CC(C)(C)c1ccc(C(=O)Nc2ccc(C=C(C#N)C#N)cc2)cc1	-4%	-4%	3%	11µM*	-13%
CCNc1nc(NCC)n2c(SCC(=O)Nc3ccc(OC(F)F)cc3)nnc2n1	nt	11µM*	?	nt	nt
CCC(=O)N1CCc2cc(Br)cc(S(=O)(=O)CCC(=O)N3CCN(c4cccc(C)c4)C(C)C3)c21 (centres undefined)	-1%	nt	nt	nt	nt
CCc1nnc(NC(=O)CSc2nnnn2-c2cccc(C(=O)OC)c2)s1	1%	-1%	nt	1%	-9%
CCN(CC)c1ccc(C(=C2C=CC(=[N+](CC)CC)C=C2)c2ccccc2)cc1	-6%	-1%	nt	nt	-13%
COc1ccccc1N1CCN(CCCNC(=O)Cn2ncc3c([nH]c4ccccc43)c2=O)CC1	5%	-11%	nt	nt	nt
COc1ccc(/C=C2\C(=O)NC(=S)N2C(=O)c2ccc(F)cc2)cc1	?	?	?	-20%	?
O=C(O)c1cc2c(=O)c3ccccc3oc2nc1C(F)(F)F	-3%	14%	nt	nt	nt
Nc1ccc2c(c1)C/C(=C/c1ccco1)C2=O	?	?	28µM*	?	-25%
C=CCN=c1scc(-c2ccco2)n1/N=C/c1ccc(O)c(O)c1O	-27%	?	18µM*	11µM*	-10%
O=C(Nc1nnc(Cc2ccccc2)s1)c1cccnc1	-2%	17%	7%	-3%	17%
COCCCOc1ccnc(CS(=O)c2nc3ccccc3[nH]2)c1C (centres undefined)	-1%	-5%	nt	nt	-2%
Brc1ccc(C2Nc3cccc4cccc(c34)N2)o1	-1%	?	-23%	3.2µM*	?
COC(=O)c1c(-c2ccc(C(C)(C)C)cc2)csc1NC(=O)C1C2CCC(O2)C1C(=O)O (centres undefined)	1%	-4%	6%	16µM*	-4%
CSC1=N/C(=C\c2ccc(C)s2)C(=O)S1	1%	-5%	-12%	-3%	-10%
CCCC(=O)NC(c1ccc(OC)c(OC)c1)c1cc(Cl)c2cccnc2c1O (centres undefined)	-1%	20%	9%	18µM*	i
CCCOC1CCCN(C(=O)CCCn2nnnc2CN2CCOCC2)C1 (centres undefined)	-2%	3%	nt	nt	nt
COc1ccc(O)c(/C=N/Nc2nc(Nc3ccccc3)nc(-n3nc(C)cc3C)n2)c1	-19%	-6%	?	14µM*	-16%
SMILES	BLM inh	APE1 inh	L3MBTL1 inh	KDM4E inh	RECQ1 inh
COc1ccc(NC(=O)C(NC(=O)Cc2cccs2)c2ccc(OC)cc2)cc1 (centres undefined)	0%	nt	nt	nt	nt
O=C(Nc1nc(-c2ccccn2)cs1)c1ccccc1-n1cnnn1	-5%	4%	20µM*	?	i
CN(C)Cc1cc(O)c(CN(C)C)cc1O	22%	?	3.2µM*	?	-2%
COc1ccc(CNc2nc(NCc3ccc(OC)cc3)c3ncn(C(C)C)c3n2)cc1	-9%	?	nt	nt	-24%
CN1CCN(C(=O)C2=C[C@H](c3csc4ccccc34)C[C@H](OCCCCO)O2)CC1	-1%	-1%	8%	22µM*	i
CCOC(=O)C1=C(C)N=C2c3ccccc3C(=O)C2C1c1ccc(C)cc1 (centres undefined)	-15%	-1%	18%	32µM*	-6%
COc1cc(/C=C2\C(=O)N(c3ccc(NC(C)=O)cc3)N=C2c2ccccc2)ccc1O	0%	?	-3%	-26%	30%
Cc1ccc(Cl)cc1NC1=C/C(=N\S(=O)(=O)c2cccs2)c2ccccc2C1=O	-18%	-4%	nt	?	i
CCN(c1ccccc1)S(=O)(=O)c1ccc(Cl)c(NC(=O)COC(=O)c2cc(O)c3ccccc3c2O)c1	-17%	-19%	nt	8.9µM*	i
C=CCSc1nnc(-c2cccc3ccccc23)o1	nt	2%	7.9µM*	nt	nt
Cc1ccc(C(=O)N2CCN(C(=O)CN3CCOCC3)C2)cc1	0%	10%	nt	5%	-7%
Cc1cc(F)ccc1NC(=O)C1CCCN(c2nnc(-n3c(C)ccc3C)s2)C1 (centres undefined)	0%	nt	nt	nt	nt
COc1ccc(C2c3ccsc3CCN2C(=O)C(C)(C)C)cc1 (centres undefined)	-6%	-5%	1%	7%	-18%
CN(C)[C@@H]1C(=O)C(C(=O)NCN2CCCC2)=C(O)[C@@]2(O)C(=O)C3=C(O)c4c(O)cccc4[C@@](C)(O)C3C[C@@H]12 (some centres undefined)	nt	7.9µM*	nt	nt	nt
Cc1c(NC(=O)C(C)OC(=O)c2ncc(Cl)c(Cl)c2Cl)c(=O)n(-c2ccccc2)n1C (centres undefined)	nt	1%	-1%	nt	nt
Oc1ccc(C2CNCc3sccc32)cc1O (centres undefined)	nt	-4%	-2%	25µM*	0%
Oc1ccc2ccccc2c1N=Nc1ccccc1F	-2%	-3%	8.9µM*	?	-20%
CCC(=O)NC(c1ccc(C)cc1)c1cc([N+](=O)[O-])c2cccnc2c1O (centres undefined)	-18%	-3%	22µM*	?	-1%
CN(C)C(CNC(=O)c1cccc(S(=O)(=O)Nc2ccccc2Cl)c1)c1ccco1 (centres undefined)	nt	-4%	3%	nt	nt
COc1ccccc1NC(=S)NNC(=O)c1nn(C)c(C)c1Br	8%	-1%	17%	7.9µM*	-19%
CC(C)CNC(=O)c1cccc(NC(=O)c2ccco2)c1	2%	-1%	nt	0%	i
O=C1C(=O)c2ncccc2-c2cccnc21	16µM*	nt	nt	nt	nt
CCC(C)/C=C/C1=CC2=C(Cl)C(=O)C3(C)OC(=O)C(C(=O)C(C)C(C)O)C3C2=CO1 (centres undefined)	-12%	10µM*	-19%	?	-19%
CCOc1cc(C2C(C(C)=O)=C(C)Nc3ncnn32)ccc1O (centres undefined)	-2%	16%	nt	nt	nt
CC1CCC2(CC1)NC(=O)N(CC(=O)N1CCN(C(=O)c3cccs3)CC1)C2=O (centres undefined)	nt	50%	-5%	nt	nt
O=C(O)c1cc(Br)ccn1	-8%	1%	nt	18µM*	-7%
